Screens as filed in PubChem.
BoNT-A LC inh2 – BoNT A light chain protease inhibition; multiplex microsphere protease substrate cleavage, flow cytometry; inhibition, % at 10 µM; 360,000 compounds, 0.17% hits
Anthrax LF inh2 – anthrax lethal factor protease inhibition; inhibition, % at 10 µM; P15917; multiplex microsphere protease cleavage assay, LF; 360,000 compounds, 0.12% hits
Mtb FBA inh – inhibits M. tuberculosis FBA enzyme. purified M. tuberculosis FBA, fluorescence read-out. inhibition, % at 1 µM. 360,000 compounds, 2.3% hits. AID 588726; in the data active = inhibition above about 27%
Target sequence (P9WQA3 whole entry, looked up): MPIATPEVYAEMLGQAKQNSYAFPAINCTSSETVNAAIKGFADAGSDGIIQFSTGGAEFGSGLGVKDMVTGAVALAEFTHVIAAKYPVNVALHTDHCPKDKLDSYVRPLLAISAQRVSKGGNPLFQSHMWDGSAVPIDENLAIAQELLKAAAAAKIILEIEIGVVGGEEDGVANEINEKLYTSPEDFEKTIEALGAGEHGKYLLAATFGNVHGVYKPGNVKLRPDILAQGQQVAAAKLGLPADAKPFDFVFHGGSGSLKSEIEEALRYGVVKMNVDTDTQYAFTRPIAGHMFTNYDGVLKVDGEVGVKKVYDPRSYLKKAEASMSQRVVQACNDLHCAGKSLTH
GDH-TPI inh – counter-screen for M. tuberculosis FBA inhibitors: GDH-TPI coupled enzymes; GDH-TPI coupled enzyme counterscreen, NADH absorbance; inhibition, % at 4.8 µM; 360,000 compounds, 1.2% hits; AID 588335; in the data active = inhibition above about 30%
Bead autofluor – counter-screen for toxin protease inhibitors: compound fluorescence. compound autofluorescence counterscreen, microsphere flow cytometry; active compounds read high. fluorescence intensity (no concentration beside the values). 360,000 compounds, 3.1% hits; in the data active = fluorescence intensity above about 16000
BoNT-F LC inh – blocks Botulinum neurotoxin F light chain protease | AID 588497 | inhibition, % at 10 µM | 360,000 compounds, 0.22% hits | Multiplex microsphere protease cleavage assay, flow cytometry; in the data active = inhibition above about 35%, passing the limit was not always enough
Numbers stand for hits; – = inactive; ? = inconclusive; · = no result given; + = active, no number. In the library only some 6.6% were active in any assay of this set; here they are far more common. Cut-off read from the data, not from the text of the source, unless noted: active = inhibition above about 30%; inconclusive = no clear call, values can overlap the other calls; inactive = below that.

SMILES	BoNT-A LC inh2	Anthrax LF inh2	Mtb FBA inh	GDH-TPI inh	Bead autofluor	BoNT-F LC inh
CN(CCc1ccccc1)C(=O)c1ccc(NC(=O)Cc2ccc(NC(=O)C3CCCN(C(=O)c4ccccc4)C3)cc2)cc1 (stereo unspecified)	–	–	–	–	–	–
CCC(=O)N(CCc1ccccc1)Cc1cc2cc(OC)ccc2[nH]c1=O	–	–	–	–	–	–
Cc1ccc(N2CC(C(=O)NCc3n[nH]c(=O)c4ccccc34)CC2=O)cc1 (stereo unspecified)	–	–	–	–	–	–
CC(=NNC(=S)N1CC2CCC(CC2)C1)c1ccccn1	–	52	–	–	–	60
COc1ccccc1NC(=O)COc1cccc(-n2cnnn2)c1	–	–	–	–	18765	–
Cc1cc(=O)oc2c3c(cc(OCC(=O)NC(C)C)c12)OC(C)(C)CC3	–	–	+	–	–	–
O=C1C2CCCCN2C(=O)N1CCN1CCN(c2ccc([N+](=O)[O-])cc2)CC1 (stereo unspecified)	–	–	–	–	–	–
O=C(Nc1ccc2c(c1)OCO2)c1cc2ncc(Br)cn2n1	–	–	–	–	–	–
c1ccc2c(c1)nnn2-c1ncnc2sc3c(c12)CCCC3	–	–	–	–	23314	–
C=C(C)Cc1c(C)c(C#N)c2[nH]c3ccccc3n2c1=O	–	–	+	–	–	–
O=C(N/N=C/C(Cl)=C\c1ccccc1)c1ccco1	–	?	–	33.0	–	–
CC(C)NC(=O)c1cc(C2CCCCN2S(=O)(=O)c2ccc(C#N)cc2)on1 (stereo unspecified)	–	–	–	–	–	–
Cn1c(N2CCCCC2)nc2c1c(=O)[nH]c(=O)n2C	–	–	–	–	16214	–
CC(C)CCNC(=O)C(=O)Nc1ccc2c(c1)N(S(=O)(=O)c1cccs1)CCC2	–	–	–	–	–	–
N=c1c(C(=O)NC2CCCC2)cc2c(=O)n3ccccc3nc2n1CCN1CCOCC1	–	–	176	–	–	–
CN(C)S(=O)(=O)c1cccc(NC(=O)CCNC(=O)c2ccccc2Cl)c1	–	–	–	–	–	–
COCCNC(=O)COc1coc(CN2CCN(Cc3ccccc3)CC2)cc1=O	–	–	–	–	–	–
CC(C)[C@H](NC(=O)c1ccccc1F)C(=O)OCCN1C(=O)c2ccccc2C1=O	–	–	–	–	–	–
CN1C(=O)C2C(c3ccc(N(C)C)cc3)=NN(Cc3ccccc3)C2C1=O (stereo unspecified)	–	–	–	43.9	–	–
CCCCN(C=O)c1c(CC)nc2ccc(C(=O)NCc3cccs3)cn12	–	–	–	–	–	–
O=C(Nc1ccnn1C1CCN(Cc2ccc(CO)o2)CC1)c1cccc(F)c1	–	–	–	–	–	–
O=C(NC(=S)Nc1cc(Cl)ccc1N1CCOCC1)c1ccc(-c2cccc(Cl)c2)o1	–	–	–	–	16940	–
O=C(c1ccco1)N1CCN(C(=O)c2sccc2-c2ccccc2)CC1	–	–	–	–	20729	–
CC1CCN(c2nc3nonc3nc2N2CCC(C)CC2)CC1	?	–	–	–	21212	–
Cc1c(CC(=O)O)c(=O)oc2cc(OCc3ccc(F)cc3F)ccc12	–	–	156.0	–	–	–
SMILES	BoNT-A LC inh2	Anthrax LF inh2	Mtb FBA inh	GDH-TPI inh	Bead autofluor	BoNT-F LC inh
O=S(=O)(c1cccs1)N1CCN(c2ccccn2)CC1	–	–	–	–	22816	–
O=C(Nc1cccn2ncnc12)C(Cl)Cl	–	–	–	–	–	?
COc1ccc(N(Cc2cc3cccc(C)c3[nH]c2=O)S(C)(=O)=O)cc1	–	–	–	–	24150	–
N#CCC(=O)Nc1ccc(C(=O)Nc2cccc(S(=O)(=O)N3CCCC3)c2)cc1	–	–	–	–	–	–
Cc1nc(C(F)(F)F)ccc1C(=O)N1CCC1(C)C(=O)NS(=O)(=O)c1ccc2ccccc2c1 (stereo unspecified)	–	–	–	–	–	–
CCOC(=O)c1c(S(=O)(=O)NCc2ccc(C)o2)c(C)n(C)c1C	–	–	–	–	–	–
CCN(CC)S(=O)(=O)c1ccc(-n2c(=O)c(C(C)C)c(C)n2C)cc1	–	–	–	–	–	–
CC(=O)Nc1nc2nc(-c3ccccc3)cc(-c3ccccc3)n2n1	–	–	60.2	–	–	–
COc1ccc(CCNC(=O)CCS(=O)(=O)c2ccc3nc(C)sc3c2)cc1OC	–	–	–	–	–	–
CCOc1ncccc1C(=O)NCc1ccc(OC)cc1	–	–	–	–	–	–
Cc1ccnc(SCC(=O)c2ccc(Br)cc2)c1C#N	–	–	–	–	–	–
C=Cc1ccc(CN2CCCN(Cc3ccc(F)cc3)S2(=O)=O)cc1	–	–	–	–	–	45
Cc1ccc(S(=O)(=O)N(C)C)cc1NC(=O)COC(=O)C1=COCCO1	–	–	–	–	–	–
O=C(Nc1cccn2ncnc12)c1ccccc1	–	–	–	–	21325	–
COc1ccc(C2(C)NC(=O)N(CC(=O)Nc3ccc(S(=O)(=O)N4CCCC4)cc3)C2=O)cc1 (stereo unspecified)	–	–	–	–	–	–
CC(=O)Nc1ccc(S(=O)(=O)NNC(=O)c2cccc(Cl)c2)cc1	–	–	–	–	–	–
Cc1cc(C)nc(NS(=O)(=O)c2ccc(N3C(=O)C4CC=C(Cl)CC4C3=O)cc2)n1 (stereo unspecified)	–	–	–	–	18775	–
Cc1cccc2cc(C(c3nnnn3Cc3ccccc3)N3CCN(c4ccccc4)CC3)c(=O)[nH]c12 (stereo unspecified)	–	–	–	–	18218	–
CC(=O)c1nn(-c2cccc(Br)c2)cc1C(=O)c1ccc(Br)cc1	–	–	–	–	–	–
Cc1cc(=O)[nH]c(SCc2nc3ccccc3s2)n1	–	–	–	–	–	–
COc1ccccc1C(=O)N/N=C(\C)c1cccnc1	·	·	–	–	·	·
COc1ccc(C)cc1CN(C)c1ccc(S(=O)(=O)N2CCN(C)CC2)cn1	–	–	–	–	–	–
CC(C)(C)P(=O)(CO)c1ccccc1 (stereo unspecified)	–	–	–	–	19072	–
O=C(O)C1C2C=CC(O2)C1C(=O)Nc1ccc(S(=O)(=O)N2CCc3ccccc32)cc1 (stereo unspecified)	–	–	–	–	–	–
N#CC(C#N)=C1C=CC=CN1/C(=C\c1ccco1)C(=O)c1ccc(Br)cc1	–	–	–	37.4	–	–
NC(=O)c1sc2nc(N3CCCCC3)c3c(c2c1N)CCCC3	–	–	–	–	16416	–
